From PubChem BioAssay AID1745849 (National Center for Advancing Translational Sciences (NCATS), 2022)
About 320 (15%) of roughly 2,100 compounds were called active. Not shown: some 52% with an inconclusive outcome. Some of the results follow. A number with no mark means an inactive call. Calls come from the whole dose curve; as a rule, active = well fitted cell-killing curve with a large enough effect; inconclusive = small, poorly fitted or top-dose-only effect, or effect the other way; inactive = flat fitted curve, though single readings scatter.

Assay: Viability Counterscreen for CMV-Luciferase Assay of Inhibitors of ATXN expression; note: nearly all actives have a fitted effect of over 55% in size
Conditions: HEK-293 CMV-luciferase cells viability, protease fluorescence, 24 h; activity change, negative = cytotoxicity: at the top concentration
Outline: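 HEK-293 cells stably expressing CMV-luciferase, treated 24 hr at 37 °C with compounds (several concentrations). Viability by Gly-Phe-AFC fluorescence (25 uM final, 30 min); reporter by SteadyGlo luminescence after 5 min.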
% is set by controls: 0 for no effect and ±100 for the full control effect; potency is the fitted concentration of half-maximal effect.

Structure (SMILES) | activity change, negative = cytotoxicity | Potency
CCc1ccc(N(CC)C(=O)c2ccc3c(Cl)c4c(nc3c2)CCC4)cc1 | -27.5% | –
O=C(NCc1ccccc1C(F)(F)F)c1cccc2c1C(=O)c1ccc(N3CCC(N4CCCCC4)CC3)cc1S2(=O)=O | -2.76% | –
COC(=O)[C@H]1C[C@H](OC(=O)NC2CC2)[C@@]2(O)CN(S(=O)(=O)c3ccc(C)cc3)CC2[C@H]1C(=O)OC (some centres undefined) | 1.18% | –
CC(C)=CCc1c(O)cc2oc3c(CC=C(C)C)c(O)c(O)c(CC=C(C)C)c3c(=O)c2c1O | -26.9% | –
O=C1/C(=C/c2ccncc2)CCC/C1=C\c1ccncc1 | – | 5.62 µM (active)
Cc1onc(-c2ccccc2)c1C(=O)N/N=C/c1c[nH]c2ccccc12 | -2.59% [at 57.5 µM] | –
CC(NC1=CC(=O)c2cccnc2C1=O)C(O)c1ccccc1 (centres undefined) | – | 17.8 µM (active)
COc1cc(OC)cc(-c2cc3nc(C)c(CCC(=O)O)c(C)n3n2)c1 | -23.2% [at 57.5 µM] | –
Cc1nc2ccc(NC(=O)c3ccc(S(=O)(=O)N(C)c4ccccc4)cc3)cc2s1 | -14% | –
Cc1nc(SCc2ccc(C(=O)O)cc2)nc2c1CCCC2 | -2.96% | –
Cn1c(N)c(C(=O)Nc2ccc(-c3ccccc3)cc2)sc1=S | -0.775% [at 57.5 µM] | –
Cc1cc(SCC(=O)N/N=C/c2ccc(O)cc2O)c(C)cc1Br | – | 11.2 µM (active)
O=C(Nc1ccc(Cl)cc1)Nc1nc(-c2sccc2Br)cs1 | – | 10 µM (active)
Cn1c(=O)c(C#N)c(-c2ccc(F)cc2)c2cc(C(=O)c3cc(Cl)cc(Cl)c3O)cnc21 | -25.8% | –
CCOC(=O)c1c(NC(=O)CSc2nnnn2-c2ccccc2)sc2c1CC(C)(C)NC2(C)C | -17.6% | –
Cn1nc(C(=O)N2CCN(c3ccc(Cl)cc3)CC2)c2c1-c1ccccc1S(=O)(=O)C2 | 10.7% | –
CC1CCN(Cc2c(C(=O)N/N=C/c3cc(Br)ccc3O)nnn2-c2nonc2N)CC1 | -14% | –
C=CCOC(=O)C1=C(C)NC(SCC)=C(C#N)C1c1ccc(Cl)cc1 (centres undefined) | -28.8% [at 57.5 µM] | –
Cc1cc(C)cc(NC(=O)CCC(=O)Nc2cc(C)on2)c1 | 16.8% | –
Cc1ccc(OCC(=O)c2cc(C)n(Cc3cccs3)c2C)c([N+](=O)[O-])n1 | -22.1% [at 57.5 µM] | –
O=C(CSc1n[nH]c(-c2ccccn2)n1)Nc1ccc(F)cc1 | – | 17.8 µM (active)
Cc1[nH]n(-c2ccccc2)c(=O)c1C=Nc1cccc2cccnc12 | -15.3% | –
CC1(C(=O)NCc2cccc(C(F)(F)F)c2)CCN1Cc1ccc(-c2ccccc2)o1 (centres undefined) | -27.9% [at 57.5 µM] | –
CCN1CCS/C1=C\C=C\C1=[N+](CC)CCS1 | – | 15.8 µM (active)
CCNc1ccc(Br)cc(C(=O)/C=C/c2ccccc2Cl)c1=O | -19.1% | –

Structure (SMILES) | activity change, negative = cytotoxicity | Potency
CCC1(c2ccccc2)ON(c2c(Br)cccc2Br)C1=O (centres undefined) | – | 17.8 µM (active)
Cc1cc(C)n(-c2ccc(C(=O)N3CCN(S(=O)(=O)c4cccc(Br)c4)CC3)cc2)n1 | 3.92% | –
COc1ccc(N2C3=C(CC4=C2CC(C)(C)CC4=O)C(=O)CC(C)(C)C3)cc1 | -5% | –
CC(C)C[C@H](N)c1cn([C@@H](CCCCN)C(=O)N2CCNCC2)nn1 | 6.2% | –
Cc1ccc(-c2cc(-c3ccccc3)nc(NN)n2)cc1 | -26.4% [at 57.5 µM] | –
Cc1ccc(Nc2c(-c3ccccn3)nc3cc(C)ccn23)cc1 | – | 3.55 µM (active)
N#Cc1ccccc1NC(=O)C1SC(=Nc2ccccc2)C(C(=O)Nc2ccc(Cl)cc2)=C1N (centres undefined) | -3.29% | –
CN(CCOc1ccc(Br)cc1)CC(O)COc1ccc(C#N)cc1 (centres undefined) | 19.3% [at 57.5 µM] | –
O=C(Nc1ccccc1NC(=O)NC1CCCCC1)NC1CCCCC1 | – | 20 µM (active)
CCN(CC)C(=O)C1=C(C)N(CCC2=CCCCC2)C(=O)C(CC(=O)NC(c2ccccc2)c2ccccc2)C1 (centres undefined) | -26.1% | –
Cc1ncc(CO)c(/C=N/NC(=O)c2cccc(S(=O)(=O)N3CCCC3)c2)c1O | 29.5% [at 57.5 µM] | –
CCc1ccc(CNC(=O)c2cc3c(C)nc4ccccc4c3o2)cc1 | 16.5% [at 57.5 µM] | –
Cc1cc(/C=N/n2cnnc2)c(C)n1-c1ccc(OCc2ccc(Cl)cc2Cl)cc1 | – | 28.2 µM (active)
Cc1nc(-c2c(C(F)(F)F)noc2-c2ccc(O)cc2O)cs1 | -5.74% [at 57.5 µM] | –
COc1cccc(/C=N/NC(=O)CC(C)O)c1OC/C=C/c1ccccc1 (centres undefined) | -8.29% | –
O=C(C1CCC(CNS(=O)(=O)c2cccc3nsnc23)CC1)N1CC=C(c2ccccc2)CC1 (centres undefined) | 7.33% | –
Cc1cccc(/C=N/NC(=O)c2c(-c3ccccc3)noc2C)c1O | -27.5% | –
NS(=O)(=O)c1ccc(Nc2nc(-c3ccc(F)cc3)cs2)cc1 | -11.6% | –
O=C(Nc1nc(-c2ccccn2)cs1)c1ccccc1-n1cnnn1 | – | 7.94 µM (active)
C/C(=N\NC(=O)c1cc(C2CC2)nc2ccccc12)c1ccc(O)cc1O | 8.57% [at 57.5 µM] | –
CCCN(CCC)S(=O)(=O)c1ccc(C(=O)Nc2nnc(-c3cc(OC)cc(OC)c3)o2)cc1 | – | 7.08 µM (active)
Cc1ccccc1NC(=O)CSc1n[nH]c(-c2ccccn2)n1 | – | 20 µM (active)
Cc1cccn2c(Nc3ccccc3)c(-c3ccccn3)nc12 | -2.3% [at 57.5 µM] | –
C/C(=N\NC(=O)C(C)n1nc(C)c([N+](=O)[O-])c1C)c1ccccc1O (centres undefined) | -26.8% | –
Cc1ccc(C)n1-c1ccc(C(=O)N2CCC(C(N)=O)CC2)cc1 | -20.6% | –

Structure (SMILES) | activity change, negative = cytotoxicity | Potency
Brc1cnc2nc(SCc3nc4ccccc4[nH]3)[nH]c2c1 | -1.49% | –
COc1ccccc1CNc1nc(NCc2ccc(NC(C)=O)cc2)c2sccc2n1 | -1.81% | –
COc1cccc(CC(=O)Nc2nc(-c3ccc(OC)c(OC)c3)cs2)c1 | – | 28.2 µM (active)
OC[C@@H]1CN(Cc2ccc(-c3ccccc3)cc2)C[C@H](n2cnc3c(Nc4ccccc4)ncnc32)O1 | – | 22.4 µM (active)
O=C(Nc1ccc[n+](CC(=O)c2cccc3ccccc23)c1)c1ccccc1 | – | 3.16 µM (active)
CC[C@]12c3[nH]c4ccc(Cl)cc4c3CCN1C(=O)[C@@H](CC(=O)NCC13CC4CC(CC(C4)C1)C3)C[C@@H]2C(=O)N1CCN(C(=O)C2CC2)CC1 | – | 22.4 µM (active)
O=C(NCC1CC1)c1ccc2c(c1)S(=O)(=O)c1cc(Cl)ccc1C2=O | -10.1% | –
CCn1cc(C(=O)NCc2cccc(F)c2)c(=O)c2cc(F)c(N3CCN(C(=O)c4ccco4)CC3)cc21 | – | 22.4 µM (active)
Cc1occc1C(=O)N/N=C/c1c(O)ccc2ccccc12 | 29.1% [at 57.5 µM] | –
CCC(=O)NC(C)c1cc(Cl)c2cccnc2c1O (centres undefined) | -22% | –
Cn1nccc1C(=O)N1CCCC(C(=O)c2cccc3ccccc23)C1 (centres undefined) | -25.3% [at 57.5 µM] | –
CN(CC(=O)Nc1ccc(Cl)c(C(F)(F)F)c1)C(=O)c1cccnc1Sc1ccccc1 | 11.2% [at 57.5 µM] | –
CCCc1nc(NC2CCCCC2)c(C#N)c2c1COC(C)(C)C2 | 16.2% | –
CC(NC(=O)Nc1cccc([N+](=O)[O-])c1)c1ccc2c(c1)OCO2 (centres undefined) | -13.9% | –
CCCCNC(=NCc1cccc(C(F)(F)F)c1)Nc1ccccc1 | -13.9% | –
COc1cccc(/C=N/Nc2nc3ccccc3n3cnnc23)c1O | -5.52% | –
CCOC(=O)C1CCN(c2cc3c(cc2NC(=O)c2ccccc2OCC)n(C)c(=O)n3C)CC1 | -23.5% [at 57.5 µM] | –
COc1ccc(-c2nc(CN3CCN(c4ncnc5ccccc45)CC3)c(C)o2)c(OC)c1 | -25.7% | –
COCc1ccc(CN2CCC(C(=O)Nc3cccc(-c4cccc(Cl)c4)c3)CC2)o1 | – | 17.8 µM (active)
COc1cccc(OCC(=O)Nc2cc(Cl)ccc2Oc2ccccc2)c1 | 27.8% | –
COc1ccc(-n2nc(C(=O)NCC(=O)Nc3cccc(Cl)c3)c3ccccc3c2=O)cc1OC | -8.61% [at 57.5 µM] | –
COc1cc(/C=C2\COC/C(=C\c3cc(OC)c(OC)c(OC)c3)C2=O)cc(OC)c1OC | – | 1.58 µM (active)
O=S(=O)(c1ccc2c(c1)OCCO2)N1CCC(c2nc3ccc(Cl)cc3[nH]2)CC1 | -13.8% | –
CCN(c1ccccc1)S(=O)(=O)c1ccc(C(=O)N(CCCN(C)C)c2nc3c(C)cccc3s2)cc1 | – | 28.2 µM (active)
Cc1ccc(C(=O)N(CCCN(C)C)c2nc3ccc(Cl)cc3s2)cc1C | – | 22.4 µM (active)

Structure (SMILES) | activity change, negative = cytotoxicity | Potency
Cc1c(C(=O)N2c3ccccc3Sc3ccccc32)cccc1[N+](=O)[O-] | -15.4% [at 57.5 µM] | –
CCc1nnc(NC(=O)c2ccc(S(=O)(=O)N(C)c3ccccc3)cc2)o1 | -10.5% | –
CCCOc1ccc(C(=O)C(CN2CCOCC2)c2ccccc2)cc1 (centres undefined) | – | 25.1 µM (active)
CCN(Cc1ccccc1)S(=O)(=O)c1ccc(C(=O)Nc2nnc(C3CC3)o2)cc1 | -9.39% | –
COC(=O)c1ccc(Oc2nc(NC(C)C)nc(N(C)C)n2)cc1 | -16.8% | –
CN(C)CCCNC(=O)/C=C/c1ccc(OCc2c(F)cccc2Cl)cc1 | -26.6% [at 57.5 µM] | –
CCN1C(=O)C(CC(=O)Nc2ccc(OC)cc2)N(CCc2ccc(F)cc2)C1=S (centres undefined) | -29.9% | –
COc1ccccc1-c1cc2nc(-c3ccccc3)cc(N3CCN(C(=O)c4ccoc4)CC3)n2n1 | – | 10 µM (active)
O=C1C=CCC(/C=C/c2ccccc2)O1 (centres undefined) | – | 31.6 µM (active)
O=C1N(c2ccccc2)C[C@@H]2C[C@@H](c3cc4ccccc4o3)N3CCC[C@@]123 | – | 0.355 µM (active)
O=S(=O)(c1ccc2nc(COc3ccc(Cl)cc3Cl)[nH]c2c1)N1CCOCC1 | 14.4% | –
CC(C)N(Cc1ccccc1)C(=O)/C=C/c1ccccc1[N+](=O)[O-] | -9.06% [at 57.5 µM] | –
OC(c1cc(F)cc(Cl)c1)c1ncc(-c2cccc(C(F)(F)F)c2)[nH]1 (centres undefined) | -10.7% | –
Cc1cc(OCC(=O)Nc2ccc(Br)cc2)cc2c1C(=O)CC(C)(C)O2 | -10.4% | –
OC[C@@H]1CN(Cc2ccncc2)C[C@H](n2cnc3c(N4CCN(c5ccccc5)CC4)ncnc32)O1 | -2.73% | –
CC(=O)c1sc(C(C)(C)C)cc1NC(=O)/C=C/C(=O)O | -3.54% [at 57.5 µM] | –
CN1OC[C@@H]2CN[C@H](c3ccc(-c4cc5ccccc5o4)cc3)C[C@@H]21 | -1.7% [at 57.5 µM] | –
CC(C)Nc1nc(-c2ccccn2)nc(-c2ccccc2)c1C#N | -5.79% [at 57.5 µM] | –
CN(C)S(=O)(=O)c1cccc(N2C(=O)CC3(CCCCC3)CC2=O)c1 | -2.8% | –
CC1CCCCN1S(=O)(=O)c1ccc(C(=O)Nc2nnc(-c3ccccc3Cl)o2)cc1 (centres undefined) | -13.6% | –
CCc1noc(C)c1C(=O)N1CCSC1=Nc1cccc(Cl)c1C | -14.3% [at 57.5 µM] | –
O=C(O)COc1ccc2oc3ccccc3c2c1 | -0.968% | –
O=C(CN1C(=O)c2ccccc2S1(=O)=O)c1ccc(Cl)cc1Cl | 6.64% [at 57.5 µM] | –
OCC1(CCOc2ccccc2)CCN(CC2=Cc3cc(Cl)ccc3OC2)CC1 | -22.1% [at 57.5 µM] | –
